Bioassay records as filed in PubChem BioAssay.
The list is not random: actives were taken first. Their share in the collection is about 4.7%.
D1 antagonist – blocks dopamine activation of the human D1 receptor; actives 3.2% (n = 360,000); HEK293 TREx D1 cells, calcium flux, dopamine EC80; stronger effect = lower value; activity change, negative = inhibition, % at 10 µM; in the data active = activity change below about -30%; also: % is scaled to controls: 0 for no effect and ±100 for the full control effect
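Tetracycline-induced HEK293 Trex D1 cells, force-coupled to calcium, dye-loaded; compounds added and read 180 s, then EC80 dopamine added and calcium flux tracked kinetically another 180 s.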
D1 agonist – activates the human D1 dopamine receptor | P21728 | actives 1% (n = 360,000) | AID 504660 | HEK293 T-REx D1 cells, calcium flux, agonist mode | activation, % at 2 µM; also: 0% is about no effect
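Tetracycline-induced HEK293 TREx D1 cells, force-coupled to calcium signalling, were dye-loaded with a no-wash calcium kit. Compound was pin-added after a 10 s baseline. Fluorescence was read kinetically at 1 cycle/s for 180 s, with calcium rises flagged as agonism.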
TRHR PAM – allosterically enhances the human TRH receptor; P34981; TRHR cells, fluo-8 calcium fluorescence, EC20 TRH enhancement; enhancement, % at 2 µM; actives 0.66% (n = 360,000); in the data active = enhancement above about 30%; also: 0% is about no effect
Target sequence (P34981 whole entry, looked up): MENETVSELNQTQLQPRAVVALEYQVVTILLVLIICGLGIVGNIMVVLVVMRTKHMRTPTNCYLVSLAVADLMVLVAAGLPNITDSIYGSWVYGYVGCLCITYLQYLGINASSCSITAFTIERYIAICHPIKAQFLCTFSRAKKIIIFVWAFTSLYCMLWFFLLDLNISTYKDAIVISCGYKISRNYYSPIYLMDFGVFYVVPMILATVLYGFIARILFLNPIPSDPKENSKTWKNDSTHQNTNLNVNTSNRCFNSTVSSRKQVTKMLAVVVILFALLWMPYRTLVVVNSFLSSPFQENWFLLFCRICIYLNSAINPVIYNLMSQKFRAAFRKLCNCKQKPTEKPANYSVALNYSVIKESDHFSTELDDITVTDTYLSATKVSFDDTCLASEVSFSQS
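TRHR-expressing cells loaded with fluo-8 calcium dye were read kinetically (ex 480/em 530) during compound addition, then stimulated with an EC20 of TRH (10 nM final). Enhancement of the Gq-mediated intracellular calcium response was scored.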
D1 PAM – enhances dopamine response at the human D1 receptor; HEK293 TREx D1 cells, calcium flux, dopamine EC20 potentiation; potentiation, % at 10 µM; actives 0.036% (n = 360,000); AID 504651; in the data active = potentiation above about 30%; also: 0% is about no effect
TRHR agonist – agonists of human TRH receptor | P34981 | TRHR cells, calcium flux fluo-8, FDSS agonist mode | activation, % at 2 µM | actives 0.18% (n = 360,000) | AID 493084; also: 0% is about no effect
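In this calcium-flux screen, cells bearing human TRHR are dye-loaded with fluo-8, baselined for 10 cycles, then exposed to library compounds; positive kinetic calcium responses during the agonist phase mark hits, with TRH as control.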
* = called active by the depositor; x = not tested or not shown; ! = not active in a repeat. Rule as the data show it, unless noted: active = activation above about 30%; inactive = the rest.

SMILES	D1 antagonist	D1 agonist	TRHR PAM	D1 PAM	TRHR agonist
CCCNC(=O)Cn1c(=O)/c(=C\c2ccc(-c3cccc([N+](=O)[O-])c3)o2)s/c1=C\C(=O)C(C)(C)C	2.1	18.8	7.0	-3.4	3.6
O=C(O)CCN1C(=O)C2C3c4ccccc4C(c4ccccc43)C2C1=O (centres undefined)	8.7	4.6	3.5	-7.3	0.5
COc1ccc(OC)c(C2=NS(=O)(=O)N(C)C(C(=O)NCc3cccs3)=C2)c1	-7.2	40.9*	-2.8	-5.3	1.8
Cc1ccc(C)c(NC(=O)c2cnc(N3CCCC3)nc2C)c1	-3.4	0.3	-3.1	-0.9	-0.1
Cc1n[nH]c(=O)c2c1nnn2Cc1ccccc1Cl	-51.5*	0.3	-25.5	-6.7	-0.2
CCc1ccc(S(=O)(=O)c2cnc3ccc(OC)cc3c2N2CCCC(C)C2)cc1 (centres undefined)	-56.1*	6.6	2.3	-8.8	-0.4
CCOc1ccc(CCNC(=O)CCCc2nnc3n(CC)c(=O)c4sccc4n23)cc1OCC	-13.5	1.1	-1.2	-0.9	-0.1
CCCN(CCC)c1ccc(/C=C/c2ccc3cc(OCC)ccc3n2)cc1	-19.1	32.8*	-3.7	-2.6	35.1*
CC(C)(C)c1ccc(OCCCN2CCCC2)cc1	-11.1	14.7	38.2*	-5.3	-0.2
CN(c1ccc(C(=O)Nc2ccccc2Sc2ccccc2)cc1)S(C)(=O)=O	-40.3*	17.4	1.4	-2.8	2.3
COc1ccc(CNC(=O)CSc2nc3ccc(N)cc3s2)cc1	-31.9*	0.1	11.6	-1.4	42.2*
Cc1c(C)c2ccc(O)c(CN3CCN(C)CC3)c2oc1=O	3.0	2.9	11.2	-4.3	0.3
O=C(NCCc1ccccc1)c1cc(S(=O)(=O)N2CCCC2)ccc1F	-7.0	3.6	0.6	3.2	0.4
Cc1ccc(NC(=O)C2CCN(S(=O)(=O)c3ccc4c(c3)OCCCO4)CC2)nc1	-33.0*	2.3	-1.9	-7.1	0.2
COc1ccc(OC)c(/C=C2\SC(=S)N(C(C(=O)O)c3ccccc3)C2=O)c1 (centres undefined)	-2.4	35.1*	4.1	-2.3	-0.8
CCOC(=O)C1CCN(Cc2cnc(Oc3ccc(C(C)(C)C)cc3)s2)CC1	7.7	29.5	2.7	-5.6	-1.1
O=C(CNC(=O)c1ccncc1)Nc1ccc(F)c(F)c1	-9.3	1.7	-1.6	7.5	0.4
CCOc1ccc(S(=O)(=O)NCCC(=O)N(C)CC(=O)Nc2ccc(OC)cc2)cc1	-43.3*	1.6	15.4	-11.4	0.1
Cc1cc(C)n2nc(SCC(=O)Nc3ccc(O)cc3)nc2n1	-10.8	3.2	-1.8	-7.3	0.0
CCN(CC)S(=O)(=O)c1ccc2c(c1)[nH]c(=S)n2CC	4.1	10.3	38.3*	8.7	-0.8
CC(Cc1ccccc1)NC(=O)c1cc2ccccc2o1 (centres undefined)	-7.2	48.0*	-6.0	-20.0	-1.9
O=C(NCCc1ccccc1)C(=O)NCC(c1cccnc1)N1CCN(c2ccc(F)cc2)CC1 (centres undefined)	3.7	32.8*	0.6	1.4	-0.9
COc1ccccc1CNS(=O)(=O)c1ccc2c(c1)CC(C)N2C(=O)C1CCC1 (centres undefined)	-32.2*!	19.9	-6.9	-17.4	0.3
CCc1ccc(S(=O)(=O)c2nnn3c2nc(NCc2ccccc2)c2cc(Cl)ccc23)cc1	-28.1	8.4	-0.2	-2.4	0.4
CC(=O)c1ccc(NC(=S)NCCc2cccc(Cl)c2)cc1	-37.1*	21.7	-0.5	-6.2	1.1
SMILES	D1 antagonist	D1 agonist	TRHR PAM	D1 PAM	TRHR agonist
O=C1/C(=C/c2ccncc2)SC(=S)N1C1CCS(=O)(=O)C1 (centres undefined)	-6.5	0.5	1.2	-0.9	1.3
COc1ccc(CCNC(=O)CCCCn2c(=O)c3ccccc3n(Cc3cccc(C)c3)c2=O)cc1OC	-4.9	1.4	-21.6	1.1	-0.9
Nc1cc(S(=O)(=O)N2CCOCC2)ccc1Oc1cccc(Br)c1	-44.2*	11.7	-3.3	-10.6	0.2
Cc1ccc2onc(CC(=O)Nc3cc(F)ccc3F)c2c1	-81.3*	-1.4	-6.4	-3.0	-0.1
O=C(COC(=O)CSc1ccc([N+](=O)[O-])cc1)NCc1ccco1	-5.8	5.9	1.8	-5.3	0.0
Cc1ccc(NC(=O)c2ccc3c(c2)NC(=O)c2ccccc2S3)cc1	-22.6	2.8	6.1	-6.0	0.7
O=C(COc1cccnc1[N+](=O)[O-])N1CCc2ccccc21	12.9	-1.6	30.6*	-0.4	-0.3
Cc1cc(Cl)c(S(=O)(=O)N/N=C/c2ccc3c(c2)OCO3)c(Cl)c1	0.4	3.2	3.5	-5.8	-0.2
CCOc1ncccc1C(=O)OCC(=O)Nc1ccc(S(=O)(=O)N2CCOCC2)cc1	-15.5	5.6	4.6	0.0	0.4
COc1ccc(CCNC(=O)CCC(=O)N2CC(C)Oc3ccc(Cl)cc32)cc1OC (centres undefined)	-57.6*	-0.7	1.3	-7.9	-0.7
COc1cccc(N2CCN(S(=O)(=O)c3cccc4cccnc34)CC2)c1	-7.0	6.5	-3.1	3.3	-0.2
Cc1ccc(S(=O)(=O)NCC(=O)OCCOc2cccc(Cl)c2)cc1	-4.7	4.0	4.1	39.9*	0.7
CCOc1ccc(NC(=O)CSc2nnc(-c3ccc(OCC)cc3)o2)cc1	-4.4	2.5	1.3	-0.2	-0.1
COc1ccc(C(=O)c2oc3ccccc3c2NC(=O)COc2ccc(C)cc2)cc1	-8.4	3.5	1.6	0.2	0.2
CC(OC(=O)C(C)Oc1ccccc1)C(=O)Nc1ccc(S(=O)(=O)N2CCCCC2)cc1 (centres undefined)	2.8	4.4	4.9	x	1.1
Cc1cccc(N2CCN(S(=O)(=O)c3ccc4c(c3)CC(=O)N4C)CC2)c1C	-30.1*!	9.4	1.8	-5.0	0.0
Cc1cccc(C(=O)N2CCN(c3ccc([N+](=O)[O-])c(N4CCOCC4)c3)CC2)c1	-45.2*	2.3	-15.7	-10.9	-1.8
COc1ccc(C(=O)O)cc1S(=O)(=O)Nc1ccc(C)cc1	-69.8*	3.4	3.8	-10.3	-0.8
COc1cc(NC(=O)Cn2cnc(S(=O)(=O)N3CCOCC3)c2)cc(OC)c1OC	-18.5	0.6	1.1	-0.1	0.6
COc1ccccc1OCCNC(=O)c1ccc(C)c(S(=O)(=O)N2CCOCC2)c1	-5.6	30.2*	12.6	-7.4	-0.1
COC(=O)c1ccc(CSc2nc3ccncc3n2Cc2ccc(F)cc2)cc1	4.1	0.9	2.4	0.8	0.1
Cc1cccc(NC(=O)c2cccc(NC(=O)Cc3cccs3)c2)c1	-47.7*	5.0	-2.4	-6.8	0.8
COc1ccc(C(=O)c2ccc(N(C)C)cc2)c(OC)c1	4.1	0.6	4.1	2.5	-1.3
CCOC(=O)c1ccc(NC(=O)CSC(=S)N2CCOCC2)cc1	5.5	5.0	4.4	-3.8	-0.3
